The values below come from PubChem BioAssay.

For orientation: inhibition means the change of the read-out against control, counted positive when it falls.

A short description of test [1]: antimalarial activity against Dd2 strain (AID 2302;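 active means growth inhibition above 50% at the single 2 µM test dose, taken to imply half-maximal potency below 2 µM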;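 further: 0% = DMSO untreated growth and 100% = chloroquine plus artemisinin killed control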). To be noted: P. falciparum Dd2 in RBCs, LDH growth readout, 72 h; at 2 µM; hits give high values.
A short description of test [2]: HepG2 cytotoxicity, primary screen, cytotoxicity control for P. falciparum antimalarial project, cell-based, ATP luminescence (AID 2303;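 active means inhibition above 50%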;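 further: 0% = DMSO wells and 100% = digitonin-killed cells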). The settings on record: HepG2 viability, 24-48 h, at 10 µM, hits give high values.
In test [3] the target is L-lactate dehydrogenase (Plasmodium falciparum (isolate CDC / Honduras)) (UniProt Q27743). The experiment in a line: PfLDH activity inhibition – cell lysate, 3D7 strain, counter-screen for P. falciparum growth inhibition project (AID 2304).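 Further: 0% = vehicle and 100% = reference inhibitor.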 The settings on record: P. falciparum 3D7 crude extract, LDH APAD/NBT absorbance; at 2 µM; hits give high values.
Test [4] is described as follows: inhibition of 3D7 malaria parasite growth – strain 3D7 (AID 2306).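 Further: 0% = DMSO wells and 100% = chloroquine plus artemisinin control wells.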 To be noted: P. falciparum 3D7 erythrocytic growth, LDH absorbance, 72 h; at 2 µM; hits give high values.
Test [5] deals with Calcium-dependent protein kinase 1 (Plasmodium falciparum (isolate 3D7)) (UniProt P62344). The experiment in a line: PfCDPK1 kinase inhibitors, biochemical, TCAMS library (AID 1159585; cut-off not given, nearly all actives have IC50 up to about 0.98 µM;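 further: inhibitors leave more ATP so luminescence rises with inhibition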). To be noted: recombinant PfCDPK1, Kinase-Glo ATP depletion luminescence. (Kinase-Glo reads ATP consumption through a luciferase reaction.)
Test [6] deals with Plasmodium falciparum protein kinase 6 (PK6, PF3D7_1337100) (UniProt Q8IDW1). The experiment in a line: PfPK6 kinase inhibitors, biochemical, TCAMS library (AID 1159586). To be noted: recombinant PfPK6, Kinase-Glo ATP depletion luminescence.
In test [7] the target is Protein kinase 7 (PK7), Plasmodium falciparum 3D7 (PF3D7_0213400) (UniProt Q7YTF7). The experiment in a line: inhibition of Plasmodium PK7 catalytic activity – biochemical, TCAMS antimalarial set, Kinase-Glo luminescence (AID 1159587). To be noted: recombinant PfPK7, Kinase-Glo ATP depletion luminescence.
For test [8], the target named is Calcium-dependent protein kinase 4 (Plasmodium falciparum (isolate 3D7)) (UniProt Q8IBS5). The test is described as follows: PfCDPK4 kinase inhibitors, biochemical, TCAMS library (AID 1159588; cut-off not given, nearly all actives have IC50 up to about 0.91 µM). To be noted: recombinant PfCDPK4, Kinase-Glo ATP depletion luminescence.

A number with no mark means an inactive call. For some of these results: Potency and affinity values are given separately. The source made the active and inactive calls. Unless noted, how the calls were made is not given here.

Sequence of Calcium-dependent protein kinase 1 (Plasmodium falciparum (isolate 3D7)) (P62344 whole entry, looked up): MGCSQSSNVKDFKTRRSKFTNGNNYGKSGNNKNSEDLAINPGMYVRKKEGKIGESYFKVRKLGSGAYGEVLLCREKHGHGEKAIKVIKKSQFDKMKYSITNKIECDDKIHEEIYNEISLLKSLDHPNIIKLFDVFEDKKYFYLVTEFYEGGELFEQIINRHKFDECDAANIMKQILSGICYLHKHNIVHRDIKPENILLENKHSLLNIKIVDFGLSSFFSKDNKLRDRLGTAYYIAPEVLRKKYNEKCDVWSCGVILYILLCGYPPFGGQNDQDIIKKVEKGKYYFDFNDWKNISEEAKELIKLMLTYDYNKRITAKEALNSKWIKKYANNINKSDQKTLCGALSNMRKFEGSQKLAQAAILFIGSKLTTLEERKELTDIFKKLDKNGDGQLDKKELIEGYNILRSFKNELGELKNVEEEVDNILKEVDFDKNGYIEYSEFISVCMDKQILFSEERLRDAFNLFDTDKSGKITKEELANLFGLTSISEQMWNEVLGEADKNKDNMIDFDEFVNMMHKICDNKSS
Sequence of L-lactate dehydrogenase (Plasmodium falciparum (isolate CDC / Honduras)) (Q27743 whole entry, looked up): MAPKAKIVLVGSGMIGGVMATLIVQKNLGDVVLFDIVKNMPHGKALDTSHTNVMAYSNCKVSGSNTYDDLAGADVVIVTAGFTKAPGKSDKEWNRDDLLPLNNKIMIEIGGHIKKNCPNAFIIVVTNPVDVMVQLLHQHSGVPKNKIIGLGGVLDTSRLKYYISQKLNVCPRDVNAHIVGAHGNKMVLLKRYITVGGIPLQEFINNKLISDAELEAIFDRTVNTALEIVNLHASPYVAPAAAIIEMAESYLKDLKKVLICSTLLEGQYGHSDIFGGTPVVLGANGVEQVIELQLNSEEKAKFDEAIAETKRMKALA
Sequence of Protein kinase 7 (PK7), Plasmodium falciparum 3D7 (PF3D7_0213400) (Q7YTF7 1-343): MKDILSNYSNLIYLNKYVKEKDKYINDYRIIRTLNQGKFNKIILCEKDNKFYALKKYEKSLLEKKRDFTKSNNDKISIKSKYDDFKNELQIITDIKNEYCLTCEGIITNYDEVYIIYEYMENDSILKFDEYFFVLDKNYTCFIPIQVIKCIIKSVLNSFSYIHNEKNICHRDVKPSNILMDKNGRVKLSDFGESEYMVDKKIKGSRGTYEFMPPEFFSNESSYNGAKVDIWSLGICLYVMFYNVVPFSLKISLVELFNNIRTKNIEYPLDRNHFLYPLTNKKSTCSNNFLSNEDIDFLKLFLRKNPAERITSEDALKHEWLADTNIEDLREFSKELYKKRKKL
Sequence of Calcium-dependent protein kinase 4 (Plasmodium falciparum (isolate 3D7)) (Q8IBS5 whole entry, looked up): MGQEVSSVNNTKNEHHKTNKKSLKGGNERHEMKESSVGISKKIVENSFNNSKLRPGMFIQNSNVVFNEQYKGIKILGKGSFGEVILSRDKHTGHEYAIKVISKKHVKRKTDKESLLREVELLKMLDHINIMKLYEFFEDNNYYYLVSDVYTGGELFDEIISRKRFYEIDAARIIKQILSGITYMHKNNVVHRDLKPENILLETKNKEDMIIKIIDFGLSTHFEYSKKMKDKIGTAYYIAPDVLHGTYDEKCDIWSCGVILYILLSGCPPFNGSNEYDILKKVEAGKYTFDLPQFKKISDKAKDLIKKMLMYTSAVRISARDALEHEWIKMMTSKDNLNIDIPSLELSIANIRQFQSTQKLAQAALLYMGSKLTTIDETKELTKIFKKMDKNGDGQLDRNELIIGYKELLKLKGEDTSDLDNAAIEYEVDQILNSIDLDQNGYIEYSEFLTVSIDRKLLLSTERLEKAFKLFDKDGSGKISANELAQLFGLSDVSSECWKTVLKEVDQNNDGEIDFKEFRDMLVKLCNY
Sequence of Plasmodium falciparum protein kinase 6 (PK6, PF3D7_1337100) (Q8IDW1 1-305): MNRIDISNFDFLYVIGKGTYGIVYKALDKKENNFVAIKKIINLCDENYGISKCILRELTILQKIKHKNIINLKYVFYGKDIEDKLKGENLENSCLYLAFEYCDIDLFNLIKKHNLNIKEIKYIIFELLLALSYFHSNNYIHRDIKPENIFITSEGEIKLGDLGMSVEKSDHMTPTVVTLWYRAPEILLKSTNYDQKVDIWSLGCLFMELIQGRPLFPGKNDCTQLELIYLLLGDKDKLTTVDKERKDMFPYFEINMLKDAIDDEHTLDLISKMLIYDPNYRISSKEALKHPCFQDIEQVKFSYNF

Regarding `CCCCCCN1CCN(Cc2cccc(NC(=O)c3cc4ccccc4o3)c2)CC1`, the growth inhibition is 83% (active) in test [1] and 93% (active) in test [4]. Besides, the values for the inhibition in test [2] and in test [3] were 20% and 3%, respectively. The result in test [5], in test [6], in test [7] and in test [8] was inactive.
Regarding `Cc1cc(NC(=O)NCCN2CCC(NS(=O)(=O)c3ccccc3Cl)C2)c2ccccc2n1` (stereo not given), the growth inhibition in test [1] is 43%; in test [4], 97% (active). For the same compound, the results for the inhibition in test [2] and in test [3] were 1% and -5%, respectively. The result in test [5], in test [6], in test [7] and in test [8] was inactive.
`COc1ccc(-c2c(C(F)(F)F)nn(C)c2NC(=O)Nc2ccc(F)cc2F)cc1`: the figures for the growth inhibition in test [1] and in test [4] were 99% (active) and 101% (active), respectively. In addition, the inhibition in test [2] is 8%; in test [3], -4%. Also, the result in test [5], in test [6], in test [7] and in test [8] was inactive.
On to `CN1CCN(CCCN(Cc2cccc(-c3ccc(CNC4CCCC4)cc3)c2)C(=O)CCC2CCCC2)CC1`, for which the growth inhibition in test [1] is 84% (active); in test [4] it was 97% (active). Besides, the inhibition was 16% in test [2] and -1% in test [3]. Moreover, the result in test [5], in test [6], in test [7] and in test [8] was inactive.
With `CCC(C)OC(=O)C1=C(C)NC2=C(C(=O)CC(c3ccc(OC)c(OC)c3)C2)C1c1cccc(O)c1` (stereo not given), the growth inhibition in test [1] is 98% (active); in test [4], 100% (active). For the same compound, the inhibition in test [2] is -8%; in test [3], 0%. The outcome in test [5], in test [6], in test [7] and in test [8] was inactive.
As for `OCCNc1nc(Nc2ccc(F)cc2)nc2ccccc12`, the values for the growth inhibition in test [1] and in test [4] were 73% (active) and 94% (active), respectively. For the same compound, the inhibition in test [2] is 10%; in test [3] it was 3%. For the same compound, the result in test [5], in test [6], in test [7] and in test [8] was inactive.
As for `Cc1ccc2[nH]c3c(c2c1)CC(C(=O)NCCC(C)C)NC31CCN(Cc2ccccc2)CC1` (stereo not given), the growth inhibition is 50% (active) in test [1] and 95% (active) in test [4]. The inhibition in test [2] is 15%; in test [3], 6%. In addition, the result in test [5], in test [6], in test [7] and in test [8] was inactive.
Take `O=C(Nc1ccc(OC2CCN(Cc3ccsc3)C2)c(Cl)c1)c1cccs1` (stereo not given): the growth inhibition is 87% (active) in test [1] and 91% (active) in test [4]. The inhibition was -1% in test [2] and -5% in test [3]. Moreover, the outcome in test [5], in test [6], in test [7] and in test [8] was inactive.
For `COc1cc(F)c2ncc(Cl)c(C(O)CN3CCC(NC(=O)c4ccc5c(c4)NC(=O)CS5)CC3)c2c1` (stereo not given), the results for the growth inhibition in test [1] and in test [4] were 68% (active) and 98% (active), respectively. Also, the values for the inhibition in test [2] and in test [3] were 15% and 1%, respectively. Also, the outcome in test [5], in test [6], in test [7] and in test [8] was inactive.
Consider `Cc1[nH]c2ccccc2c(=O)c1[N+](=O)[O-]`, for which the figures for the growth inhibition in test [1] and in test [4] were -2% and 88% (active), respectively. For the same compound, the inhibition was 5% in test [2] and -5% in test [3]. The result in test [5], in test [6], in test [7] and in test [8] was inactive.
For the compound `CC1CCc2sc(-c3nnc(SC(C)C(=O)NC4CC4)o3)cc2C1` (stereo not given), the growth inhibition in test [1] was 69% (active); in test [4], 83% (active). The inhibition in test [2] is 5%; in test [3] it was -4%. In addition, the outcome in test [5], in test [6], in test [7] and in test [8] was inactive.
With `O=C(Nc1ccc(C(F)(F)F)cc1)c1ccc(NCCCN2CCCCCC2)c([N+](=O)[O-])c1`, the growth inhibition in test [1] was 98% (active); in test [4], 102% (active). Moreover, the inhibition in test [2] was 42%; in test [3], -5%. Moreover, the outcome in test [5], in test [6], in test [7] and in test [8] was inactive.
For the compound `CSc1ccc(CN2CCC(NC(=O)c3ccc(-c4cccc(Cl)c4)s3)CC2)cc1`, the growth inhibition in test [1] was 19%; in test [4], 86% (active). In addition, the results for the inhibition in test [2] and in test [3] were 75% (active) and -2%, respectively. Also, the outcome in test [5], in test [6], in test [7] and in test [8] was inactive.
Consider `COc1ccc(CN(C)CCCc2ccc(NC(=O)Cc3ccc4nc(-c5ccccc5)ccc4c3)cc2)cc1OC`, for which the growth inhibition was -2% in test [1] and 98% (active) in test [4]. Moreover, the inhibition is 10% in test [2] and -3% in test [3]. For the same compound, the outcome in test [5], in test [6], in test [7] and in test [8] was inactive.
Turning to `O=C(NCc1ccc(C(=O)N2CCC(N3CCCCC3)CC2)cc1)c1cc(-c2cccc(C(F)(F)F)c2)ccc1O`, the growth inhibition in test [1] is 58% (active); in test [4] it was 100% (active). Besides, the results for the inhibition in test [2] and in test [3] were -3% and 1%, respectively. Besides, the outcome in test [5], in test [6], in test [7] and in test [8] was inactive.
Turning to `COc1ccccc1C(=O)Nc1ccc(Nc2nc(C)cc(N(C)C)n2)cc1`, the growth inhibition in test [1] was 76% (active); in test [4], 100% (active). Further, the inhibition in test [2] was 1%; in test [3], 3%. The outcome in test [5], in test [6], in test [7] and in test [8] was inactive.
Consider `Cc1ccc(CN2CCC(C(=O)Nc3ccc(-c4cc5ccccc5[nH]4)cc3)CC2)o1`, for which the results for the growth inhibition in test [1] and in test [4] were 40% and 92% (active), respectively. Moreover, the inhibition was 19% in test [2] and 3% in test [3]. Moreover, the result in test [5], in test [6], in test [7] and in test [8] was inactive.
As to `CC(C)Cc1c(O)nc(SCCN2CCOCC2)[nH]c1=O`, the values for the growth inhibition in test [1] and in test [4] were -5% and 88% (active), respectively. Also, the inhibition in test [2] is 19%; in test [3], 1%. The outcome in test [5], in test [6], in test [7] and in test [8] was inactive.
For the compound `CC1(C)N=C(N)N=C(N)N1OCC1COc2ccccc2O1` (stereo not given), the growth inhibition is 66% (active) in test [1] and 96% (active) in test [4]. The inhibition is 56% (active) in test [2] and -1% in test [3]. Besides, the result in test [5], in test [6], in test [7] and in test [8] was inactive.
With `CN(C)c1ccc(CN2CCC(CNC(=O)c3cc(-c4ccccc4F)cs3)C2)cc1` (stereo not given), the growth inhibition in test [1] was 33%; in test [4], 101% (active). The inhibition is 35% in test [2] and 2% in test [3]. For the same compound, the result in test [5], in test [6], in test [7] and in test [8] was inactive.
